Results published in PubChem BioAssay (NCATS).
Where “and” joins values, the source holds several entries; their conditions need not be identical. Identical values can stand only once. Results filed as inconclusive are left out. Calls of active or inactive are those of the source. Calls follow the shape of the dose curve; as a rule, active = well fitted curve in the direction sought with a large enough effect; inconclusive = small, poorly fitted or top-dose-only effect, or another doubt; inactive = no such curve, though single readings can be large; an effect the other way counts as inactive or inconclusive.

Columns and labels:
[1] = Viability qHTS for spleen associated tyrosine kinase inhibitor (SYKi) naive MV4-11 cells (AID 1963823); also: nearly all actives have a fitted effect of over 40% in size
In short: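 Luminescence from CellTiter-Glo, developed 10 min at room temperature, gave viability of MV4-11 cells never exposed to SYK inhibitor. Cells (500/well) had been incubated with compounds for 72 hr under standard culture conditions.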

[2] = Viability qHTS for spleen associated tyrosine kinase inhibitor (SYKi) drug resistant MV4-11 cells (AID 1963824); also: nearly all actives have a fitted effect of over 35% in size
In short: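 SYK inhibitor-resistant MV4-11 AML cells, 500 per well, added to predispensed compounds and incubated 72 hr at 37 C, 5% CO2. Viability measured by CellTiter-Glo luminescence after 10 min at room temperature.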

[3] = Quantitative highthroughput screen to assess conditional lethalithy of NOMO1 cells grown in RPMI1640 with untreated serum (RPMI+s) (AID 1963876); also: nearly all actives have a fitted effect of over 35% in size;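 as to Viability: 100% = DMSO wells and 0% = empty wells without cells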
In short: (§1)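 Each medium arm—HPLM with 10% dialyzed FBS, or RPMI1640 with 5 mM glucose and 10% untreated or dialyzed FBS—was screened against an 11-point, 3-fold compound titration for 48 h at 37 °C, with CellTiter-Glo luminescence as endpoint.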

[4] = Quantitative highthroughput screen to assess conditional lethalithy of NOMO1 cells grown in RPMI1640 with dialyzed fetal bovine serum (RPMI+ds) (AID 1963877); also: nearly all actives have a fitted effect of over 30% in size;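 as to Viability: series mostly up to about 46 µM; 100% = DMSO control wells and 0% = empty wells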
In short: as §1

[5] = Quantitative highthroughput screen to assess conditional lethalithy of NOMO1 cells grown in Human Plasma-Like Medium with dialyzed fetal bovine serum (HPLM+ds) (AID 1963878); also: nearly all actives have a fitted effect of over 35% in size;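 as to Viability: 100% = DMSO wells and 0% = empty wells on each plate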
In short: as §1

[6] = Quantitative highthroughput screen to assess conditional lethalithy of P12 Ichikawa cells grown in Human Plasma-Like Medium with dialyzed fetal bovine serum (HPLM+ds) (AID 1963879); conditions: Potency: viability; also: nearly all actives have a fitted effect of over 35% in size; as to Viability: series mostly up to about 46 µM
In short: as §1

[7] = Quantitative highthroughput screen to assess conditional lethalithy of SEM cells grown in RPMI1640 with dialyzed fetal bovine serum (RPMI+ds) (AID 1963884); also: nearly all actives have a fitted effect of over 35% in size;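 as to Viability: series mostly up to about 46 µM; 100% = DMSO control wells and 0% = empty wells without cells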
In short: as §1

[8] = Cellular viability qHTS for adrenocortical cancer (ACC) cell line NCI-H295R (AID 1963990); also: nearly all actives have a fitted effect of over 60% in size;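 as to activity change, negative = viability loss: 0% = DMSO only wells and -100% = full killing with cytotoxic reference compound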
In short: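 Readout: CellTiter-Glo luminescence, 20 min RT. Exposure: 48 h, 37C/5% CO2. Cells: NCI-H295R, ITS-DMEM serum-free. Range: up to 46 uM. Analysis: 4PL fit, IC50 plus efficacy.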

[9] = Quantitative highthroughput screen to assess conditional lethalithy of P12 Ichikawa cells grown in RPMI1640 with untreated serum (RPMI+s) (AID 1963881); conditions: Potency: viability; also: nearly all actives have a fitted effect of over 35% in size;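 as to Viability: series mostly up to about 46 µM; 100% = DMSO wells and 0% = empty wells without cells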
In short: as §1

[10] = Quantitative highthroughput screen to assess conditional lethalithy of P12 Ichikawa cells grown in RPMI1640 with dialyzed fetal bovine serum (RPMI+ds) (AID 1963880); conditions: Potency: P12-Ichikawa viability; also: nearly all actives have a fitted effect of over 35% in size;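 as to Viability: 100% = DMSO wells and 0% = empty wells on each plate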
In short: as §1

[11] = Quantitative highthroughput screen to assess conditional lethalithy of SEM cells grown in Human Plasma-Like Medium with dialyzed fetal bovine serum (HPLM+ds) (AID 1963882); also: nearly all actives have a fitted effect of over 35% in size; as to Viability: series mostly up to about 46 µM
In short: as §1

[12] = Quantitative highthroughput screen to assess conditional lethalithy of SEM cells grown in RPMI1640 with unreated serum (RPMI+s) (AID 1963883); also: nearly all actives have a fitted effect of over 35% in size;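 as to Viability: 100% = DMSO wells and 0% = empty wells without cells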
In short: as §1

[13] = Cellular viability qHTS for adrenocortical cancer (ACC) cell line SW-13 (AID 1963989); conditions: SW-13 ACC cells viability, CellTiter-Glo, 48 h; activity (max response): stronger effect = lower value; also: nearly all actives have a fitted effect of over 65% in size;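 as to activity (max response): cells grown in serum-free medium with ITS supplement; % is scaled to controls: 0 for no effect and ±100 for the full control effect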
In short: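 Compound titrations (up to 46 uM final, in DMSO) were applied to SW-13 cells for 48 h at 37C/5% CO2. Reading used CellTiter-Glo after 20 min at room temperature; fitted curves yielded IC50 and efficacy.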
Potency is read from the fitted curve at half-maximal effect.

Cc1ccn(-c2ccc(-c3ncco3)cc2)c(=O)c1-c1ccc2nc(N)ncc2c1
inactive: Potency [3] | Potency [4] | Potency [5] | Potency [6] | Potency [8]
active: Potency [1] 1.64 µM | Potency [2] 2.31 µM | Potency [7] 1.87 µM

Cc1cc(O)c2c(c1)C(=O)c1cccc(O)c1C2=O
active: Potency [5] 20.9 µM | Potency [6] 18.7 µM
inactive: Potency [1] | Potency [2] | Potency [3] | Potency [4] | Potency [9] | Potency [8]

N#CC1(c2ccc(NC(=O)c3cccnc3NCc3ccncc3)cc2)CCCC1
inactive: Potency [3] | Potency [4] | Potency [5] | Potency [10] | Potency [9] | Potency [11] | Potency [12] | activity (max response) [13] -5.11% | Potency [8]
active: Potency [1] 2.31 µM | Potency [2] 5.17 µM | Potency [7] 1.66 µM

CC(O)C1C(=O)N2C(C(=O)O)=C(SC3CNC(C(=O)N(C)C)C3)C(C)C12 (stereo not given)
inactive: Potency [1] | Potency [2] | Potency [3] | Potency [4] | Potency [5] | Potency [6] | Potency [9] | Potency [11] | Potency [12] | Potency [7]

N=c1ccn2c(n1)O[C@H]1[C@@H](O)[C@@H](CO)O[C@H]12
inactive: Potency [8]
active: Potency [1] 2.95 µM | Potency [2] 3.32 µM | Potency [3] 2.96 µM | Potency [4] 1.48 µM | Potency [5] 1.48 µM | Potency [6] 0.132 µM | Potency [11] 0.132 µM | Potency [7] 0.0935 µM

CN1CCN(CCCN2c3ccccc3Sc3ccc(C(F)(F)F)cc32)CC1
active: Potency [1] 11.9 µM and 18.6 µM | Potency [2] 6.99 µM and 21.1 µM and 11.8 µM | Potency [3] 1.87 µM | Potency [4] 2.96 µM | Potency [5] 2.64 µM | Potency [6] 13.2 µM | Potency [9] 11.8 µM | Potency [13] 20.6 µM and 25.1 µM
inactive: Potency [12]

CN[C@@H](C)[C@H]1[C@H](O)C[C@@]2(C)[C@@H]3CC[C@H]4C(C)(C)[C@@H](NC)CC[C@@]45C[C@@]35CC[C@]12C
inactive: viability (% of control) [1] 79.2% [at 9.25 µM] | viability, % of control [2] 80.2% [at 9.25 µM] | Potency [3] | Potency [4] | Potency [5] | Potency [6] | Potency [9] | Potency [12] | Potency [7] | activity (max response) [13] -3.37% | activity change, negative = viability loss [8] -14.8% [at 9.17 µM]

COc1cccc2c1C(=O)c1c(O)c3c(c(O)c1C2=O)C[C@@](O)(C(=O)CO)C[C@@H]3O[C@H]1C[C@H](N)[C@@H](O)[C@H](C)O1
active: Potency [1] 0.0661 µM | Potency [2] 0.0525 µM | Potency [3] 2.96 µM | Potency [4] 2.96 µM | Potency [5] 3.32 µM | Potency [10] 2.96 µM | Potency [9] 2.96 µM | Potency [11] 2.64 µM | Potency [12] 1.48 µM | Potency [7] 2.64 µM | Potency [13] 1.12 µM

CCc1cc(C(N)=S)ccn1
inactive: Potency [1] | Potency [2] | Potency [3] | Potency [4] | Potency [5] | activity (max response) [13] 3.73% and -4.72% | Potency [8]
active: Potency [6] 14.8 µM | Potency [10] 8.33 µM | Potency [12] 8.33 µM | Potency [7] 7.43 µM

COc1ccc2cc(-c3nc(-c4ccc(S(C)=O)cc4)[nH]c3-c3ccncc3)ccc2c1 (stereo not given)
active: Potency [1] 9.34 µM and 11.6 µM | Potency [2] 9.34 µM and 13 µM | Potency [8] 28.2 µM
inactive: Potency [3] | Potency [4] | Potency [5] | Potency [6] | Potency [11] | Potency [12] | Potency [7]

COC(=O)N[C@H](C(=O)N[C@@H](Cc1ccccc1)[C@@H](O)CN(Cc1ccc(-c2ccccn2)cc1)NC(=O)[C@@H](NC(=O)OC)C(C)(C)C)C(C)(C)C
inactive: Potency [1] | Potency [2] | Potency [3] | Potency [4] | Potency [5] | Potency [10] | Potency [9] | Potency [11] | Potency [12] | Potency [7] | activity (max response) [13] -5.43% | Potency [8]

COc1cccc(OC)c1-c1cc(C(=O)NC2(C(=O)O)C3CC4CC(C3)CC2C4)nn1-c1ccnc2cc(Cl)ccc12 (stereo not given)
inactive: Potency [3] | Potency [4] | Potency [5] | Potency [6] | Potency [9] | Potency [11] | Potency [12] | Potency [7] | activity (max response) [13] -4.12% | Potency [8]
active: Potency [1] 9.34 µM | Potency [2] 5.9 µM

O=C1N(c2ccccc2)c2ccccc2C1(Cc1ccncc1)Cc1ccncc1
inactive: Potency [1] | Potency [2] | Potency [3] | Potency [4] | Potency [5] | Potency [6] | Potency [11] | activity (max response) [13] -5.03% and 7.18% | Potency [8]

CC(C)(C)C(=O)Oc1ccc2c(c1)nc(NC(=O)c1cccc([N+](=O)[O-])c1)n2CCCO
active: Potency [1] 4.68 µM | Potency [2] 9.34 µM
inactive: Potency [3] | Potency [4] | Potency [5] | Potency [6] | Potency [9] | Potency [11] | Potency [12] | Potency [7] | activity (max response) [13] -24.3% | Potency [8]

CCS(=O)(=O)c1cccc(-c2cc(C(=O)NC3CCN(C)CC3)c(C)c3[nH]c4ncc(C)cc4c23)c1
active: Potency [1] 40.4 nM and 59 nM | Potency [2] 36 nM and 66.1 nM | Potency [3] 14.8 µM | Potency [4] 11.8 µM | Potency [5] 6.62 µM | Potency [6] 0.264 µM | Potency [9] 0.235 µM | Potency [11] 0.469 µM | Potency [12] 0.296 µM | Potency [13] 1 µM | Potency [8] 17.8 µM
